Laboratory results reported in PubChem BioAssay (NCI).
This is part of a sample that, as a whole, favours compounds with a hit. Of some 83,000 tested, about 20% had one in any assay.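 The endpoint reported here, percent growth, reads 100 for growth as untreated, 0 for no net growth and -100 for all cells dead.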 Active and inactive are the calls of the source. Rule for the calls: active = growth percent below 10; inactive = the rest.

Legend:
Assay in all cases: NCI-60 one-dose screen, 48 h (100 = growth as untreated, 0 = no growth, -100 = all killed)
Conditions in all cases: 10 µM unless noted
[1] = system: DU-145 prostate
[2] = system: K-562 leukemia
[3] = system: MALME-3M melanoma
[4] = system: MDA-MB-231 breast
[5] = system: RXF 393 renal
[6] = system: SF-268 CNS
[7] = system: SF-295 CNS
[8] = system: SF-539 CNS
[9] = system: UACC-257 melanoma
[10] = system: M14 melanoma
[11] = system: HCT-15 colon
[12] = system: HT29 colon
[13] = system: SNB-75 CNS
[14] = system: SNB-19 CNS
[15] = system: U251 CNS
[16] = system: PC-3 prostate
[17] = system: SK-MEL-5 melanoma
[18] = system: UACC-62 melanoma
[19] = system: LOX IMVI melanoma
[20] = system: SK-MEL-28 melanoma

Measured: growth

CC[C@]12C=CCN3CC[C@@]4(c5ccc(OC)cc5N(C)[C@H]4[C@@](O)(C(=O)OC)[C@@H]1OC(=O)CCC(=O)N[C@H](Cc1c[nH]c4ccccc14)C(=O)OC)[C@@H]32
active: [1] -49.9% [100 µM] | [2] 5.85% [100 µM] | [3] -68.8% [100 µM] | [4] -71% [100 µM] | [5] -60.6% [100 µM] | [6] -43% [100 µM] | [7] -38.4% [100 µM] | [8] -57.1% [100 µM] | [9] -29.2% [100 µM] | [10] -32.8% [100 µM] | [11] -24.1% [100 µM] | [12] 5.23% [100 µM] | [13] -68.8% [100 µM] | [14] -51.2% [100 µM] | [15] 3.72% [100 µM] | [16] -15.8% [100 µM] | [17] -53% [100 µM] | [18] -61.1% [100 µM] | [19] -54.4% [100 µM] | [20] -49.6% [100 µM]

CCOC(=O)c1ccc2nc(-c3c(C)nn(-c4ccccc4)c3N3CCOCC3)[nH]c2c1
inactive: [1] 105% | [2] 91.2% | [3] 98.7% | [4] 69.9% | [5] 92.1% | [6] 94.3% | [7] 96.2% | [8] 95.8% | [9] 106% | [10] 89.3% | [11] 103% | [12] 110% | [13] 84.9% | [14] 98.6% | [15] 90.8% | [16] 86.9% | [17] 94.2% | [18] 77.5% | [19] 82% | [20] 110%

NNC(=O)c1ccc(C(=O)NN)cc1
inactive: [1] 109% | [2] 112% | [3] 98% | [4] 117% | [5] 111% | [6] 106% | [7] 106% | [8] 115% | [9] 94.6% | [10] 114% | [11] 112% | [12] 97.9% | [13] 113% | [14] 103% | [15] 93.2% | [16] 114% | [17] 108% | [18] 97.6% | [19] 102% | [20] 114%

O=C(NCCO)c1cccnc1
inactive: [1] 109% | [2] 95.2% | [3] 105% | [4] 112% | [5] 112% | [6] 100% | [7] 101% | [8] 101% | [9] 87.7% | [10] 104% | [11] 113% | [12] 91.5% | [13] 92.9% | [14] 101% | [15] 92.7% | [16] 83.4% | [17] 96% | [18] 105% | [19] 95% | [20] 106%

N#Cc1ccc(-c2ccc(COc3ccc(CC4SC(=O)NC4=O)cc3)cc2)cc1 (stereo not given)
inactive: [1] 92.6% | [2] 28.3% | [3] 59.5% | [4] 71.2% | [5] 97.5% | [6] 63.6% | [7] 50.3% | [8] 65.5% | [9] 84.9% | [10] 73.4% | [11] 63.6% | [12] 103% | [13] 67.8% | [14] 63.3% | [15] 63% | [16] 54.4% | [18] 51.4% | [19] 48.5% | [20] 79%
active: [17] -18.3%

COc1cccc(-c2[nH]c(=S)ncc2C(=O)c2ccccc2)c1
inactive: [1] 98.4% | [2] 35% | [3] 71% | [4] 99.3% | [5] 90.6% | [6] 90% | [7] 68.6% | [8] 84.9% | [9] 97.3% | [10] 61.9% | [11] 50.8% | [12] 46.8% | [13] 66.6% | [14] 82.9% | [15] 85% | [16] 91.6% | [17] 83.2% | [18] 74.3% | [19] 72.4% | [20] 81.4%

COc1ccc(-c2cc(-c3ccc(Cl)cc3)nc(SCCCCCCC(=O)NO)n2)cc1
active: [5] -0.367% | [17] -6.04% | [19] -17.6%
inactive: [1] 24.6% | [2] 20.1% | [3] 11.7% | [4] 45.8% | [6] 31.7% | [7] 36.3% | [8] 34.8% | [9] 23% | [10] 22.3% | [11] 15.5% | [12] 10.8% | [13] 34.5% | [14] 35.9% | [15] 19% | [16] 49.2% | [18] 14.9% | [20] 57.6%

COC(=O)c1cc(O)c2c(c1C(=O)OC)C[C@H]1[C@@H]3CC=C4C[C@@H](O)CC[C@]4(C)[C@H]3CC[C@]21C
active: [4] 2.21% | [5] -60.6% | [7] -14.5% | [8] 8.9% | [17] 1.59% | [19] 9.77%
inactive: [1] 79% | [2] 20% | [3] 28.3% | [6] 66.8% | [9] 14.3% | [10] 11.6% | [11] 24.6% | [12] 16.2% | [13] 62.2% | [14] 66.9% | [15] 37.5% | [16] 41.3% | [18] 40.9% | [20] 46.3%

CCOC(=O)COc1ccc2c(c1)O/C(=C\c1ccc(O)cc1)C2=O
inactive: [1] 106% | [2] 106% | [3] 102% | [4] 117% | [5] 114% | [6] 94.2% | [7] 101% | [8] 102% | [9] 105% | [10] 103% | [11] 101% | [12] 108% | [13] 87.7% | [14] 102% | [15] 107% | [16] 112% | [17] 102% | [18] 98.9% | [19] 97.9% | [20] 106%

O=C1NC(=O)C(Cc2ccc(OCc3ccc(-c4cc(F)c(F)c(F)c4)cc3)cc2)S1 (stereo not given)
inactive: [1] 95.1% | [2] 65% | [3] 93% | [4] 76.7% | [5] 102% | [6] 78.5% | [7] 85.7% | [8] 85% | [9] 90.7% | [10] 94.8% | [11] 88.2% | [12] 107% | [13] 83.2% | [14] 93.5% | [15] 86.1% | [16] 71.4% | [17] 76.5% | [18] 56.2% | [19] 77.4% | [20] 102%

CCn1cc(-c2ccnc(NCCNS(=O)(=O)c3ccc(Br)cc3)c2)c(-c2cccc(OC)c2)n1
inactive: [1] 84.7% | [2] 42.1% | [3] 70.9% | [4] 80.8% | [5] 99.8% | [6] 71.5% | [7] 95.4% | [8] 78.3% | [9] 89.8% | [10] 83.3% | [11] 69.2% | [12] 56.5% | [13] 81.7% | [14] 83.2% | [15] 58.8% | [16] 41.7% | [17] 64% | [18] 71% | [19] 94.2% | [20] 100%

O=C(OCc1ccc2c(Cl)cc(Cl)c(O)c2n1)N1CCN(C(=O)c2cc3cc(F)ccc3[nH]2)CC1
active: [1] -10.4% | [8] -20.1% | [10] 7.85% | [15] 8.06% | [17] -33%
inactive: [2] 13.3% | [3] 38.2% | [4] 28.2% | [5] 16.4% | [6] 31.1% | [7] 25.1% | [9] 25.1% | [11] 10.6% | [12] 99.1% | [13] 28.6% | [14] 50.2% | [16] 15.8% | [18] 35.3% | [19] 12.2% | [20] 60.7%

Cc1cccc(C[C@H](NC(=O)Nc2ccc(Cl)cc2F)C(=O)N[C@@H]2C(=O)N3C[C@H](OC(=O)CCN(C)C)C[C@H]3C(=O)N3CCCC[C@H]3C(=O)N[C@@H](C)C(=O)N3C[C@H](C)C[C@H]3C(=O)O[C@H]2C)c1
inactive: [1] 23.7% | [2] 15.8% | [3] 27.1% | [5] 18.7% | [6] 24.8% | [8] 35.6% | [9] 16.3% | [10] 16.5% | [11] 64.8% | [13] 13.5% | [14] 21.3% | [15] 22.9% | [16] 16.7% | [18] 13.4% | [19] 23.9% | [20] 25.8%
active: [4] 1.21% | [7] 7.95% | [12] 5.77% | [17] 6.65%

CCOC(=O)c1cc(C#N)n2ncc3ccccc3c12
inactive: [1] 109% | [2] 95.1% | [3] 102% | [4] 98.6% | [5] 102% | [6] 101% | [7] 103% | [8] 89% | [10] 93.2% | [11] 94.3% | [12] 98% | [13] 72.7% | [14] 91.8% | [15] 93.2% | [16] 92.8% | [17] 98% | [18] 91.7% | [19] 95.6% | [20] 101%
active: [9] -53.6%

Cn1cc(-c2noc(-c3cn(C)c4ncc(F)cc34)n2)c2cc(Br)ccc21
inactive: [1] 84.6% | [2] 86.6% | [3] 57.5% | [4] 60.8% | [5] 90.9% | [6] 76.1% | [7] 84.6% | [8] 71.3% | [9] 98.7% | [10] 85.7% | [11] 76% | [12] 47.3% | [13] 61.2% | [14] 75.9% | [15] 29.4% | [16] 75.3% | [17] 83.9% | [18] 76.1% | [19] 70.7% | [20] 83.7%

O=C1Nc2ccccc2/C1=C/C(=O)c1ccc(N2CCCCC2)cc1
inactive: [1] 66.8% | [2] 68.2% | [3] 69.8% | [4] 82.1% | [5] 77% | [6] 71.7% | [7] 103% | [8] 79.3% | [9] 97.7% | [10] 107% | [11] 79.8% | [12] 32.8% | [13] 91.4% | [14] 86.5% | [15] 52.7% | [16] 52.7% | [17] 93.2% | [18] 68.6% | [19] 43.3% | [20] 105%
